{"source": "PubChem BioAssay AID2506", "about": "(National Center for Advancing Translational Sciences (NCATS), 2010)", "note": "Values joined by “and” are separate entries in the source; they are usually repeats but may differ in a detail not shown here. Equal entries are not always repeated. Active and inactive are the calls of the source. Calls come from the whole dose curve; as a rule, active = well fitted curve in the direction sought with a large enough effect; inactive = no such curve, though single readings can be large or run the other way.", "data": [{"tested_on": "4-diphosphocytidyl-2-C-methyl-D-erythritol kinase IspE (bacterial, species not stated)", "assay": "Confirmatory Assay for Inhibitors of Human Galactokinase (GALK): CDP-Me assay counterscreen for probe SAR", "conditions": "Kinase-Glo ATP luminescence, 1 h", "source_text": "NIH Molecular Libraries Probe Production Centers Network [MLPCN] NIH Chemical Genomics Center [NCGC] MLPCN Grant: R03 MH085689-01 Assay Submitter (PI): Kent Lai (University of Utah School of Medicine, 50 N Mario Capecchi Drive, Salt Lake City, UT 84132) NCGC Assay Overview The GHMP kinase family is a unique class of important enzymes that plays an essential role in many metabolic processes. It contains more than 170 protein members among which are the galactokinase (GALK) and the CMK enzymes. GALK plays a crucial role in galactose processing and is a potential therapeutic target for Classic Galactosemia (OMIM: 230400). CMK is involved for the non-mevalonate synthesis of isoprenoids precursors and natural products like sterols or ubiquinones which are important to many biological functions. Although the sequence identity between GALK and CMK is low, the three-dimensional structures and active sites are highly similar. Therefore to determine the validity and selectivity of an active compound observed in the GALK qHTS screen (AID: 1868), a bioluminescent counter-screen targeting bacterial CMK was developed. In addition, because the mevalonate independent synthesis of isoprenoids are more prevalent in opportunistic pathogens such as bacteria, CMK is a potential novel therapeutic target where selective inhibitors could be used to determine potential antibacterial effects. The CMK (provided by Kent Lai) was assayed using ATP and 4-diphosphocytidyl-2-C-methyl-D-erythritol (CDP-ME; Echelon, cat# I-M052) as substrates. Promega Kinase-Glo Plus (cat# V3774) technology was used to detect the residual ATP following kinetic reaction. Briefly, the Kinase-Glo Plus contains Ultra-Glo [5] luciferase and D-luciferin which generates a bioluminescence signal from the remaining ATP.\nNCGC Assay Protocol Summary: Three uL/well of substrate solution (15 uM ATP, 30 uM CDP-ME, 20 mM HEPES pH8.0, 5 mM MgCl2, 40 mM KCl, 1 mM DTT, 0.01% BSA final concentration) was dispensed into 1536-well, assay plates (Greiner, solid white medium-binding plates) with Aurora Discovery BioRAPTR Flying Reagent Dispenser (FRD; Beckton-Dickenson). Compound and control solutions (23 nL) were transferred to the assay plate using the Kalypsys 1536-pin tool. One uL/well enzyme solution (0.25 ug/mL CDP-Me kinase, 20 mM HEPES pH8.0, 5 mM MgCl2, 40 mM KCl, 1 mM DTT, 0.01% BSA final concentration) was then added using the FRD yielding a total kinase reaction volume of 4 uL/ well. After 1 hour of room temperature incubation, 4 uL Kinase-Glo Plus reagent was added for a final assay volume of 8 uL/well. After 1 min, luminescence was detected with the ViewLux plate reader (Perkin Elmer, Waltham, MA) using a 1 sec exposure time and 2x binning settings.", "values": [{"smiles": "COc1ccc(C2N=C(Nc3nc4ccccc4o3)NC3=C2C(=O)CC(C)(C)C3)cc1", "note": "(stereo not drawn)", "max response": "1.84% (inactive)"}, {"smiles": "Cc1ccc2nc(NC3=NC4(CCCC4)C4=C(CCCC4=O)N3)oc2c1", "max response": "7.12% (inactive)"}, {"smiles": "O=C1CCCC2=C1C1(CCCOC1)N=C(Nc1nc3ccccc3o1)N2", "note": "(stereo not drawn)", "max response": "3.35% (inactive)"}, {"smiles": "Cc1ccc(C2N=C(Nc3nc4ccccc4o3)NC3=C2C(=O)CC(C)(C)C3)cc1", "note": "(stereo not drawn)", "max response": "2.37% (inactive)"}, {"smiles": "Cc1nc(Nc2nc3ccccc3o2)nc2c1C(=O)CC(C)(C)C2", "max response": "-1.17% (inactive)"}, {"smiles": "O=C1CCCC2=C1C1(CCSC1)N=C(Nc1nc3ccccc3o1)N2", "note": "(stereo not drawn)", "max response": "-0.317% (inactive)"}, {"smiles": "O=C1CCCC2=C1C1(CCCC1)N=C(Nc1nc3ccccc3n1Cc1ccccc1)N2", "max response": "4.95% (inactive)"}, {"smiles": "O=C1CCCC2=C1C1(CCCC1)N=C(Nc1nc3cc(Br)ccc3o1)N2", "max response": "5.8% (inactive)"}, {"smiles": "CC1(C)CC(=O)C2=C(C1)NC(Nc1nc3ccccc3o1)=NC2c1cccc(Cl)c1", "note": "(stereo not drawn)", "max response": "2.44% (inactive)"}, {"smiles": "O=C1CCCC2=C1C1(CCCC1)N=C(Nc1nc3cc(Cl)ccc3o1)N2", "max response": "3.11% (inactive)"}, {"smiles": "Cn1c(NC2=NC3(CCCC3)C3=C(CCCC3=O)N2)nc2ccccc21", "max response": "5.48% (inactive)"}, {"smiles": "CC1(C)CC(=O)C2=C(C1)NC(Nc1nc3ccccc3o1)=NC21CCCC1", "max response": "-5.27% (inactive)"}, {"smiles": "CC1(C)CC(=O)C2=C(C1)NC(Nc1nc3ccccc3o1)=NC2c1cccnc1", "note": "(stereo not drawn)", "max response": "1.01% (inactive)"}, {"smiles": "O=C1CCCC2=C1C1(CCSCC1)N=C(Nc1nc3ccccc3o1)N2", "max response": "-0.443% (inactive)"}, {"smiles": "CC1CCC2(C1)N=C(Nc1nc3ccccc3o1)NC1=C2C(=O)CCC1", "note": "(stereo not drawn)", "max response": "2.87% (inactive)"}, {"smiles": "Cc1ccc2oc(NC3=NC4(CCCC4)C4=C(CCCC4=O)N3)nc2c1", "max response": "5.2% (inactive)"}, {"smiles": "O=C1CCCC2=C1C1(CCCC1)N=C(Nc1nc3ccccc3o1)N2", "max response": "4.68% (inactive) and -2.85% (inactive)"}, {"smiles": "O=C1CCCC2=C1C1(CCS(=O)(=O)C1)N=C(Nc1nc3ccccc3o1)N2", "note": "(stereo not drawn)", "max response": "-0.863% (inactive)"}, {"smiles": "O=C1CCC2=C1C1(CCCC1)N=C(Nc1nc3ccccc3o1)N2", "max response": "2.86% (inactive)"}, {"smiles": "COc1cccc(C2N=C(Nc3nc4ccccc4o3)NC3=C2C(=O)CC(C)(C)C3)c1", "note": "(stereo not drawn)", "max response": "0.986% (inactive)"}, {"smiles": "CCC1CCC2(C1)N=C(Nc1nc3ccccc3o1)NC1=C2C(=O)CCC1", "note": "(stereo not drawn)", "max response": "0.524% (inactive) [middle of 5 runs]"}, {"smiles": "CC1(C)CC(=O)C2=C(C1)NC(Nc1nc3ccccc3o1)=NC2c1cccc(O)c1", "note": "(stereo not drawn)", "max response": "1.58% (inactive)"}, {"smiles": "O=C1CCCC2=C1[C@@]1(CCC(c3ccccc3)C1)N=C(Nc1nc3ccccc3o1)N2", "note": "(stereo partly drawn)", "max response": "3.98% (inactive)"}, {"smiles": "O=C1CCCC2=C1C1(CCC1)N=C(Nc1nc3ccccc3o1)N2", "max response": "4.72% (inactive)"}, {"smiles": "CC1(C)CC(=O)C2=C(C1)NC(Nc1nc3ccccc3o1)=NC2c1ccccc1", "note": "(stereo not drawn)", "max response": "1.82% (inactive)"}, {"smiles": "O=C1CCCC2=C1C1(CCOCC1)N=C(Nc1nc3ccccc3o1)N2", "max response": "4.63% (inactive)"}, {"smiles": "O=C1CCCC2=C1C1(CCCC1)N=C(Nc1nc3cc(-c4ccccc4)ccc3o1)N2", "max response": "-2.69% (inactive)"}, {"smiles": "O=C1CCCC2=C1C(c1ccc(Cl)cc1)N=C(Nc1nc3ccccc3o1)N2", "note": "(stereo not drawn)", "max response": "0.739% (inactive)"}, {"smiles": "CC1(C)CC(=O)C2=C(C1)NC(Nc1nc3ccccc3o1)=NC2c1cccc(F)c1", "note": "(stereo not drawn)", "max response": "2.59% (inactive)"}, {"smiles": "O=C1CC(c2ccccc2)CC2=C1C1(CCCC1)N=C(Nc1nc3ccccc3o1)N2", "note": "(stereo not drawn)", "max response": "3.59% (inactive)"}, {"smiles": "CC1(C)N=C(Nc2nc3ccccc3o2)NC2=C1C(=O)CCC2", "max response": "3.59% (inactive)"}, {"smiles": "O=C1CCCC2=C1C1(CCCC1)N=C(Nc1nc3cc4ccccc4cc3o1)N2", "max response": "5.94% (inactive)"}, {"smiles": "O=C1CCCC2=C1C1(CCCCC1)N=C(Nc1nc3ccccc3o1)N2", "max response": "-0.522% (inactive)"}, {"smiles": "O=C1CCCC2=C1C(c1ccccc1Cl)N=C(Nc1nc3ccccc3o1)N2", "note": "(stereo not drawn)", "max response": "-2.1% (inactive)"}, {"smiles": "CC1(C)CC(=O)C2=C(C1)NC(Nc1nc3ccccc3o1)=NC2c1ccccc1Cl", "note": "(stereo not drawn)", "max response": "1.88% (inactive)"}, {"smiles": "COc1ccccc1C1N=C(Nc2nc3ccccc3o2)NC2=C1C(=O)CC(C)(C)C2", "note": "(stereo not drawn)", "max response": "1.66% (inactive)"}, {"smiles": "O=C1CC(c2ccccc2)CC2=C1C1(CCCCC1)N=C(Nc1nc3ccccc3o1)N2", "note": "(stereo not drawn)", "max response": "5.2% (inactive)"}, {"smiles": "O=C1CCC2=C1C(c1ccccc1Cl)N=C(Nc1nc3ccccc3o1)N2", "note": "(stereo not drawn)", "max response": "-0.401% (inactive)"}]}]}
